According to PubChem BioAssay AID2546 (National Center for Advancing Translational Sciences (NCATS), 2010):
Screen size: about 310,000 compounds; about 11,000 (3.5%) were called active. Not shown: some 8% with an inconclusive outcome. Calls come from the whole dose curve; as a rule, active = well fitted inhibition curve with a large enough effect; inconclusive = small, poorly fitted or top-dose-only effect, or effect the other way; inactive = flat fitted curve, though single readings scatter. What follows is part of a selection rich in actives, with near analogues and random picks from the rest. Entries that show only a call come without a potency.

Experiment: VP16 counterscreen qHTS for inhibitors of ROR gamma transcriptional activity;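 note: Gal4-VP16 expression switched on by copper sulfate through the metallothionein promoter; nearly all actives have a fitted effect of over 50% in size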
Settings: Drosophila S2 Gal4-VP16 UAS-luciferase, luminescence, 20 h; series mostly up to 53.6 µM
Potency is the fitted concentration of half-maximal effect.

SMILES | Potency | activity, negative = inhibition
COc1cccc(NC(=O)CC2C(=O)NCCN2C(=S)Nc2ccc(F)cc2)c1 (centres undefined) | inactive | –
O=C(COC(=O)c1cccs1)Nc1ccccc1Cl | inactive | –
O=C(Nc1ccccc1-c1nc2ccccc2[nH]c1=O)c1cccs1 | inactive | –
COc1cc(N=Cc2c(O)c3ccccc3oc2=O)c(OC)cc1Cl | inactive | –
Cc1cc(C)n(CCNS(=O)(=O)c2ccc(Cl)cc2)n1 | inactive | –
O=C(Cc1c[nH]c2ccccc12)N/N=C/c1cccc(F)c1 | inactive | –
CCOc1ccc(/C=N/NC(N)=S)cc1 | 10 µM (active) | –
CCn1c2ccccc2c2cc(NC(=S)N3CCOCC3)ccc21 | 22.4 µM (active) | –
O=C(COc1ccccc1)NCCc1nc2ccccc2[nH]1 | inactive | –
COc1cc(NC(=O)C2=CC(c3ccc(C)cc3)=NS(=O)(=O)N2C)cc(OC)c1OC | inactive | –
CCOC(=O)c1c(S(=O)(=O)Nc2ccc(CN3CCC(C)CC3)cc2)c(C)n(C)c1C | inactive | –
Cc1cccc(NC(=O)c2sc3nc(N4CCOCC4)c4c(c3c2N)CCCC4)c1 | inactive | –
CCCCn1c(N)c(N(CCOC)C(=O)c2oc3ccc(OC)cc3c2C)c(=O)[nH]c1=O | inactive | –
CC(=O)Nc1cccc([N+](=O)[O-])c1 | inactive | –
CCCCNC(=O)CN1C(=O)NC(Cc2ccccc2)(Cc2ccccc2)C1=O | inactive | –
O=C(c1ccccc1)N1CCN(C(=O)c2cc3nc(-c4ccccc4)cc(C(F)(F)F)n3n2)CC1 | inactive | –
CCc1ccc(NC(=O)N2CCc3ccccc3C2)cc1 | inactive | –
COc1cccc(C(=O)N/N=C(\C)c2cccc(NC(=O)c3ccc(F)cc3)c2)c1OC | inactive | –
Cc1cc2oc(=O)cc(CN(C)Cc3ccc(OC(F)F)cc3)c2cc1Cl | inactive | –
Cc1cc(C)n(-c2cc(Oc3ccccc3)ncn2)n1 | inactive | –
COc1ccccc1CNC(=O)c1ccc(N(C)S(=O)(=O)c2ccc(C)cc2)cc1 | inactive | –
Cc1cccc(NC(=S)NCc2ccc3[nH]c4c(c3c2)CCCC4)c1 | 7.08 µM (active) | –
Cc1ccc(CSCC2Nc3ccc(C(=O)N4CCN(c5ccc(F)cc5)CC4)cc3NC2=O)cc1 (centres undefined) | inactive | –
CSc1ncccc1C(=O)Nc1ccc(C)cn1 | inactive | –
Cc1ccccc1CNC(=O)CCC(=O)N1Cc2ccccc2Oc2ncccc21 | inactive | –
COC(=O)C(C)Sc1nc2c(c(=O)n(C)c(=O)n2C)n1Cc1cccc(C)c1 (centres undefined) | inactive | –
C=C(C)CNC(=S)/N=c1\scc(C)n1CC | 8.91 µM (active) | –

SMILES | Potency | activity, negative = inhibition
CN(Cc1ccccc1)C(=O)CSc1nc2ccccc2[nH]1 | inactive | –
COc1cccc(OC)c1C(=O)NC(=S)Nc1ccc(N2CCOCC2)c(Cl)c1 | inactive | –
O=C(c1cc(COc2ccc(F)cc2F)on1)N1CCOCC1 | inactive | –
Cc1ccc(OCCOc2cccc(/C=N/NC(N)=O)c2)cc1 | inactive | –
Cc1cccc([C@@H]2[C@@H]3C(=O)N(Cc4ccccc4)C(=O)[C@@H]3[C@]3(C)C(=O)N(c4ccc(Br)cc4)C(=O)N23)c1 | inactive | –
CC(=O)NCC(=O)N1CCC(n2nccc2NC(=O)CCCc2ccccc2)CC1 | inactive | –
Cc1cccc(-n2ncc(Cl)c(Cl)c2=O)c1 | 14.1 µM (active) | –
CC(=O)NC(=S)Nc1ccc(NC(=S)NC(=O)c2ccc([N+](=O)[O-])cc2)cc1 | inactive | –
C=C1C(=O)C23C(O)C1CCC2[C@]12COC3(O)C(O)C1C(C)(C)CC[C@H]2O (some centres undefined) | 2.51 µM (active) | –
O=C(/C=C/c1ccc(F)cc1)NCCNC(=O)/C=C/c1ccc(F)cc1 | inactive | –
CN(Cc1ccccc1)C(=O)c1ccc(COc2ccccc2)cc1 | inactive | –
CC(C)Sc1nnc([C@H](Cc2ccccc2)NC(=O)OC(C)(C)C)o1 | inactive | –
CCCC1CCC(=NNC(=S)NCCc2ccccc2)CC1 (centres undefined) | 11.2 µM (active) | –
CCn1c(-c2ccncc2)n[nH]c1=S | 11.2 µM (active) | –
COC(=O)c1ccc(NC(=S)Nc2cccc(C)n2)cc1 | 7.08 µM (active) | –
Cc1c(Cl)cccc1NC(=S)NCc1ccc2c(c1)OCO2 | 11.2 µM (active) | –
COc1ccc(CCNC(=O)c2cnc(Cl)c(Cl)c2)cc1 | inactive | –
Cc1ccc(NC(=O)c2c(NC(=O)CCC(=O)O)sc3c2CCCCC3)cc1 | inactive | –
CCN(CC)CCCNC(=O)c1cc2c(=O)[nH]c3ccc(C)cc3c2s1 | inactive | –
CN1C/C(=C/c2cccs2)C(=O)/C(=C\c2cccs2)C1 | inactive | –
CCOC(=O)N1CCN(Cc2nc3cc(NC(=O)CC)ccc3n2CC)CC1 | inactive | –
CN(c1ccc2nc3ccccc3c(=O)n2n1)C1CCCCC1 | 1.12 µM (active) | –
CC1CCN(S(=O)(=O)c2ccc(NC(=O)C3CC(=O)N(c4ccccc4)C3)cc2)CC1 (centres undefined) | inactive | –
CCc1ccc(/C=N/NC(=O)c2nnn(-c3nonc3N)c2CN2CCc3ccccc32)cc1 | inactive | –
C/C(=N\NC(=O)Cc1ccc(Br)cc1)c1cccnc1 | inactive | –
CC1=NN(C(=O)c2ccc(Br)cc2)C(O)(c2ccccc2)C1 (centres undefined) | – | -2.82% [at 10 µM] (inactive)
Cn1c(=O)oc2cc(S(=O)(=O)NCCC(=O)NCc3ccccc3Cl)ccc21 | inactive | –
